# According to article PMC5540273 (PLoS ONE, 2017):
# Tested on: EPHB3
# Conditions: concentration: 1 μM, replicates: in singlicate; n = 1
# 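Note: KINOMEscan kinase panel screen.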
row,SMILES,%Inh
1,Nc1ncc(-c2ccc3nccc(-c4ccncc4)c3c2)cc1S(=O)(=O)N1CCCCC1 [GSK1693850],0%
2,COc1cccc(CC(=O)N2CCc3cc(-c4cn(C)c5ncnc(N)c45)ccc32)c1 [GSK2608899],7%
3,CC(C)NCC(Cc1ccccc1)NC(=O)c1cc(Br)c(-c2ccnc3[nH]ccc23)s1.Cl.Cl (stereo not shown) [GSK1383281],2%
4,Nc1ncc(-c2cn[nH]c2)c2scc(-c3ccc4c(c3)CCN4C(=O)Cc3ccccc3)c12 [GSK2593067],0%
5,Cc1cccc(Nc2nc(NCCN)ncc2C(N)=O)c1 [GSK1292139],0%
6,CC(C)c1nc(-c2cccc(NS(=O)(=O)c3c(F)cccc3F)c2)c(-c2ccnc(Nc3ccc(N4CCOCC4)nc3)n2)s1.Cl [GSK1723980],0%
7,Cc1ccc(-c2ccc3occ(-c4ccc(S(C)=O)cc4)c3c2)nn1 (stereo not shown),14%
8,COc1ccc(C2=C(Nc3cccc(O)c3)C(=O)NC2=O)cc1 [SB-390766],5%
9,COc1ccc(NC(=O)c2ccoc2)cc1-c1ccc(C(=O)NCC2CC2)cc1 [GW810437],0%
10,Cc1nn2c(=O)cc(N3CCO[C@H](C)C3)nc2n1Cc1cccc(Cl)c1Cl [GSK2373693],0%
11,Cl.O=C(Nc1ccc(Oc2ccc3[nH]c(NC(=O)c4ccco4)nc3c2)cc1)Nc1cc(C(F)(F)F)ccc1F [GW683134],24%
12,O=C(O)C(F)(F)F.O=c1[nH]ccc2nc(N[C@@H]3CCNC3)nc(Nc3ccc4c(c3)S(=O)(=O)CC4)c12 [GSK2181306],5%
13,O=C(Nc1n[nH]c2cc(-c3cccs3)ccc12)C1CC1 [SB-731284],0%
14,CNc1nccc(-c2ccc3c(N)n[nH]c3c2)n1 [GSK2206003],5%
15,COc1cccc(NC(=O)NCCNc2ccnc(Nc3ccc(F)cc3)n2)c1 [GSK1379879],8%
16,CN(c1ccc2c(c1)nc(NCc1ccccc1)n2C)c1ccnc(Nc2ccc(CS(C)(=O)=O)cc2)n1.Cl [GW811603],0%
17,Cc1ccc(O)cc1Nc1ccnc2cc(-c3ccc(CN4CCCCC4)o3)ccc12 [GW557777],95.3%
18,Cc1cccc(Nc2nc(N[C@H]3CCCC[C@H]3N)ncc2C(N)=O)c1.Cl [GSK986310],15%
19,c1ccc(Oc2ccc(Nc3ccnc4cc(-c5ccc(CN6CCCCC6)o5)ccc34)cc2)nc1 [GW567143],4%

row,SMILES,%Inh
1,CC(C)c1nc(-c2ccc(F)c(NS(=O)(=O)c3c(F)cccc3F)c2)c(-c2ccnc(Nc3ccc(N4CCOCC4)nc3)n2)s1 [GSK1804250],24%
2,CCNc1nccc(-c2c(-c3ccc(F)cc3)ncn2C2CCN(C)CC2)n1,0%
3,Fc1cc(Cl)ccc1Nc1ccnc2cc(-c3ccc(CN4CCSCC4)o3)ccc12 [GW560106],0%
4,NCCC(NC(=O)c1cc(Br)c(-c2ccnc3[nH]ccc23)s1)c1ccccc1.O=C(O)C(F)(F)F.O=C(O)C(F)(F)F (stereo not shown) [GSK1307810],0%
5,Cc1ccc(NC(=O)c2ccc(Cl)c(Cl)c2)cc1-c1ccc(C(=O)Nc2ccncc2)cc1 [GSK1398460],25%
6,O=C(O)C(F)(F)F.O=c1[nH]ccc2nc(N[C@@H]3CCNC3)nc(Nc3cc(Cl)cc(Cl)c3)c12 [GSK2188764],4%
7,Nc1ncnc2scc(-c3ccc(NC(=O)Cc4cc(F)ccc4F)cc3)c12.O=C(O)C(F)(F)F [SB-731254-M],0%
8,Cc1ccc(NC(=O)c2ccnc(N3CCCCC3)c2)cc1-c1ccc(C(=O)NCC2CC2)cc1 [GW775610],0%
9,Fc1cc(Cl)ccc1Nc1ccnc2cc(-c3ccc(CN4CCOCC4)o3)ccc12 [GW560109],15%
10,CS(=O)(=O)c1cccc(CNc2nc(Nc3ccc4c(c3)CCC(=O)N4)ncc2C(F)(F)F)c1,0%
11,Cc1cc(-c2c(-c3ccc(F)cc3)ncn2CCCN2CCOCC2)nc(N)n1 [SB-222517],29%
12,CN1CCN(Cc2ccc(NC(=O)Nc3ccc(N(C)c4ccnc(Nc5ccc(CS(C)(=O)=O)cc5)n4)cc3)cc2)CC1.Cl [GW827654],0%
13,COc1cccc(C2=C(Nc3cccc(O)c3)C(=O)NC2=O)c1 [SB-390771],31%
14,O=C(Nc1n[nH]c2nc(-c3cccc(O)c3)ccc12)C1CC1 [SB-711805],1%
15,CN(c1ccc(NC(=O)Nc2cccc(Cl)c2)cc1)c1ccnc(N)n1.Cl [GW830707],62%
16,CC(=O)Nc1cn2nc(Oc3cccc(NC(=O)c4cccc(C(F)(F)F)c4)c3)ccc2n1,5%
17,COc1ccc(C)c(Nc2ccnc(Nc3ccc(-c4cnc[nH]4)cc3)n2)c1.Cl [GW784041],17%
18,Cl.Cl.NC(CNC(=O)c1cc(Br)c(-c2ccnc3[nH]ccc23)s1)c1ccccc1 (stereo not shown) [GSK1322949],0%
